# What was measured:
# Assay in all cases: DAPPL (digital affinity profiling via proximity ligation, sequencing); 10 mM Tris-HCl pH 7.5, 50 mM NaCl, 1 mM DTT, 4% glycerol, room temperature, 30 min; GST-TFs on glutathione beads, 16-mer random dsDNA library, 0.1% formaldehyde crosslink after washing; high values mean tight binding
# FLI1 = molecular target: T1, FLI1 (Homo sapiens, UniProt Q01543 1-452); settings: protein: recombinant; tags: N-terminal GST; dsDNA, one strand shown
# T1 sequence: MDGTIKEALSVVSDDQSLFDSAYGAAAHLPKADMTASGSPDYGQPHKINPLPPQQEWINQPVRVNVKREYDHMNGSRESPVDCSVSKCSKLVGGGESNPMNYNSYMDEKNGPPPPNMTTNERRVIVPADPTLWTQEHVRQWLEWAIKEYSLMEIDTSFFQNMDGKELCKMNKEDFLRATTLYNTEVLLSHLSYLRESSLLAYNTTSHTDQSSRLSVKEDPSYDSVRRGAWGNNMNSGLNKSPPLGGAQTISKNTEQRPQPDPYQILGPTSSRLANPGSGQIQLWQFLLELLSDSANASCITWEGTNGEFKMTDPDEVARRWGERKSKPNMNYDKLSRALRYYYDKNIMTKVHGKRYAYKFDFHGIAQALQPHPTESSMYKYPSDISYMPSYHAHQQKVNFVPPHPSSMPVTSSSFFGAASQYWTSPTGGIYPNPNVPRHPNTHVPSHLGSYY
# In short: (§1)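 Human transcription factors were made in yeast as GST fusions, captured on glutathione beads and barcoded with DNA. With a tag-only sample included, the pool was incubated with 200 nmole of a random double-stranded 16-mer DNA library in Tris/NaCl/DTT/glycerol buffer at room temperature for 30 min, then crosslinked with 0.1% formaldehyde after washing, ligated by proximity, amplified and sequenced. For binding signal, each hexamer's read frequency for a factor is divided by its frequency for the tag-only sample.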
# ELK1 = molecular target: T2, ELK1 (Homo sapiens, UniProt P19419 1-428); settings: protein: recombinant; tags: N-terminal GST; dsDNA, one strand shown
# T2 sequence: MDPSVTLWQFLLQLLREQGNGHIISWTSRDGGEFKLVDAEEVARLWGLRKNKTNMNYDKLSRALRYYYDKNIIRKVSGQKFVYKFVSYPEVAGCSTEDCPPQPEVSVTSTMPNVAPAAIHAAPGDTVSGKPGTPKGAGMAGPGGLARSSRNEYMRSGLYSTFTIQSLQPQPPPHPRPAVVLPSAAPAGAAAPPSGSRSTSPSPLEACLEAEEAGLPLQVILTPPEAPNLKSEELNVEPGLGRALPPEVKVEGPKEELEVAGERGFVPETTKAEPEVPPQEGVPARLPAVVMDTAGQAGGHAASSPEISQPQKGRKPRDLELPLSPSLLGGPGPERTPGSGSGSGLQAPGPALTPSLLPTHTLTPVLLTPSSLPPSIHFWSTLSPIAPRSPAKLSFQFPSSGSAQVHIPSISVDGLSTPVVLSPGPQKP
# In short: as §1
# GABPA = molecular target: T3, GABPA (Homo sapiens, UniProt Q06546 1-454); settings: protein: recombinant; tags: N-terminal GST; dsDNA, one strand shown
# T3 sequence: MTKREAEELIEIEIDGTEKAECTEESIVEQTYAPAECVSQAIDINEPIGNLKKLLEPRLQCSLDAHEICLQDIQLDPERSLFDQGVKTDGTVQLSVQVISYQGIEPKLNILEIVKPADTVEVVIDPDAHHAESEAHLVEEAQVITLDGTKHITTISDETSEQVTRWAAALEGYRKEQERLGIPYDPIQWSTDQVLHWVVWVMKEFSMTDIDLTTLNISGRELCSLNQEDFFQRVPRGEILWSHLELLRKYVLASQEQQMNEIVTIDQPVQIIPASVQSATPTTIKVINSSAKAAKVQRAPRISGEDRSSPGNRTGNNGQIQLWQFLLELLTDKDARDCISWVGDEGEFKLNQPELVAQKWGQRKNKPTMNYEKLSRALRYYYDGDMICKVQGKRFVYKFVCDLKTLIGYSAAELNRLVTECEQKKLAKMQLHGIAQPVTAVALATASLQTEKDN
# In short: as §1
# ERG = molecular target: T4, ERG (Homo sapiens, UniProt P11308 1-479); settings: protein: recombinant; tags: N-terminal GST; dsDNA, one strand shown
# T4 sequence: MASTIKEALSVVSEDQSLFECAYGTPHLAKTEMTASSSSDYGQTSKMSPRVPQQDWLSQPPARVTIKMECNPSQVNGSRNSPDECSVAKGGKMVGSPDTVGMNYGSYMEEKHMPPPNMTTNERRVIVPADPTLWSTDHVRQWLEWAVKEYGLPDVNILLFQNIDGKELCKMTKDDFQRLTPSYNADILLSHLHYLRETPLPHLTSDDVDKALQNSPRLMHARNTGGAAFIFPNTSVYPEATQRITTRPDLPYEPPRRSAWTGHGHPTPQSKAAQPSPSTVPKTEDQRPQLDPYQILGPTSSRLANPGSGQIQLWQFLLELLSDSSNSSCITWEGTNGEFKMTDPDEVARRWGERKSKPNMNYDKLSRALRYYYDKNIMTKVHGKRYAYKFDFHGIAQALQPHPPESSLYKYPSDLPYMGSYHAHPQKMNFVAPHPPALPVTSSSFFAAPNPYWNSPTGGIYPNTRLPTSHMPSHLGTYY
# In short: as §1
# ELF1 = ELF1 (Homo sapiens, UniProt P32519 1-619); settings: protein: recombinant; tags: N-terminal GST; dsDNA, one strand shown
# In short: as §1
# EHF = molecular target: T5, EHF (Homo sapiens, UniProt Q9NZC4 1-300); settings: protein: recombinant; tags: N-terminal GST; dsDNA, one strand shown
# T5 sequence: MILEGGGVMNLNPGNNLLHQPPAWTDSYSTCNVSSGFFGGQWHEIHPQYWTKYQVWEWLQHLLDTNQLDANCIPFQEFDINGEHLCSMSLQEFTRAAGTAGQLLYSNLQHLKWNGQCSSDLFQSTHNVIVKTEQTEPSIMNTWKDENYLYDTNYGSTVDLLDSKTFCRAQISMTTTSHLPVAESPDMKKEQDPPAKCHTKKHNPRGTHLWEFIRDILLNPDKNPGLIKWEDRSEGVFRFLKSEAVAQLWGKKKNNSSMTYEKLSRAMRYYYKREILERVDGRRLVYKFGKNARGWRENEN
# In short: as §1
# SPI1 = SPI1 (Homo sapiens, UniProt P17947 1-270); settings: protein: recombinant; tags: N-terminal GST; dsDNA, one strand shown
# In short: as §1
# SPIB = SPIB (Homo sapiens, UniProt Q01892 1-262); settings: protein: recombinant; tags: N-terminal GST; dsDNA, one strand shown
# In short: as §1
# ELK3 = molecular target: T6, ELK3 (Homo sapiens, UniProt P41970 1-407); settings: protein: recombinant; tags: N-terminal GST; dsDNA, one strand shown
# T6 sequence: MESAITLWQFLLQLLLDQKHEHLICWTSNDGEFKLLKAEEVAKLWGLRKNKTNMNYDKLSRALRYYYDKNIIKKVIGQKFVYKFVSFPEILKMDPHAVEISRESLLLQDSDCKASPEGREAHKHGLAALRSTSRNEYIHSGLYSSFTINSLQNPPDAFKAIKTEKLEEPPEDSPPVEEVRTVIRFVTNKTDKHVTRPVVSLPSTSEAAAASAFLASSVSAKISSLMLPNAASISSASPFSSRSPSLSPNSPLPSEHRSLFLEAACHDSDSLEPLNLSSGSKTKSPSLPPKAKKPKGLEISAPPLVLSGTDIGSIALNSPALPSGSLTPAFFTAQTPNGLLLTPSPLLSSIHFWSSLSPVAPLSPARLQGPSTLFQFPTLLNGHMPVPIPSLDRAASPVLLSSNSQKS
# In short: as §1
# FEV = molecular target: T7, FEV (Homo sapiens, UniProt Q99581 1-238); settings: protein: recombinant; tags: N-terminal GST; dsDNA, one strand shown
# T7 sequence: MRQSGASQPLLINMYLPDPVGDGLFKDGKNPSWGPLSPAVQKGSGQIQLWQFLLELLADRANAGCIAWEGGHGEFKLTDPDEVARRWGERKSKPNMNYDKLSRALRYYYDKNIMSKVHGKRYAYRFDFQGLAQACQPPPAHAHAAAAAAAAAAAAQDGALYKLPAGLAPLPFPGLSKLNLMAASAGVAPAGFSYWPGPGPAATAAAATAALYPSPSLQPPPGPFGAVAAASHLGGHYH
# In short: as §1
# ETV5 = ETV5 (Homo sapiens, UniProt P41161 1-510); settings: protein: recombinant; tags: N-terminal GST; dsDNA, one strand shown
# In short: as §1
# HSF1 = HSF1 (Homo sapiens, UniProt Q00613 1-529); settings: protein: recombinant; tags: N-terminal GST; chain copies: 3; dsDNA, one strand shown
# In short: as §1
# SPIC = molecular target: T8, SPIC (Homo sapiens, UniProt Q8N5J4 1-248); settings: protein: recombinant; tags: N-terminal GST; dsDNA, one strand shown
# T8 sequence: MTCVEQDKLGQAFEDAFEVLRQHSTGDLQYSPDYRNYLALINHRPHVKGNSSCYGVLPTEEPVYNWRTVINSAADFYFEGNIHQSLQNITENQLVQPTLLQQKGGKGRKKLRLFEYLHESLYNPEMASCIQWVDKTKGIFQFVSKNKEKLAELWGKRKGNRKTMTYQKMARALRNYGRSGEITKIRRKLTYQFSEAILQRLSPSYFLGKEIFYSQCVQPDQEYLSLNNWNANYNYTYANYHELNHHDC
# In short: as §1
# ELF4 = ELF4 (Homo sapiens, UniProt Q99607 1-663); settings: protein: recombinant; tags: N-terminal GST; dsDNA, one strand shown
# In short: as §1
# ETV2 = molecular target: T9, ETV2 (Homo sapiens, UniProt O00321 1-342); settings: protein: recombinant; tags: N-terminal GST; dsDNA, one strand shown
# T9 sequence: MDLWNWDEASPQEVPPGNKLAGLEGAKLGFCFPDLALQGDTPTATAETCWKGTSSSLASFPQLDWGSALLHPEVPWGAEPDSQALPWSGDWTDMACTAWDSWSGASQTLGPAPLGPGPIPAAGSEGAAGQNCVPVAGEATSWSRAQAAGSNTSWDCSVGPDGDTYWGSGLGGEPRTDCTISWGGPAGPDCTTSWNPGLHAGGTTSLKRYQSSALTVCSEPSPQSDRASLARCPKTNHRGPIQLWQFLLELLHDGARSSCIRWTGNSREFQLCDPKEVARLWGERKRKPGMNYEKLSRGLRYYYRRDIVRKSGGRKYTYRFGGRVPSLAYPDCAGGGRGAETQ
# In short: as §1
# CRX = CRX (Homo sapiens, UniProt O43186 1-299); settings: protein: recombinant; tags: N-terminal GST; dsDNA, one strand shown
# In short: as §1
# ETV1 = ETV1 (Homo sapiens, UniProt P50549 1-477); settings: protein: recombinant; tags: N-terminal GST; dsDNA, one strand shown
# In short: as §1
# Chain of ETV5 (P41161 whole entry): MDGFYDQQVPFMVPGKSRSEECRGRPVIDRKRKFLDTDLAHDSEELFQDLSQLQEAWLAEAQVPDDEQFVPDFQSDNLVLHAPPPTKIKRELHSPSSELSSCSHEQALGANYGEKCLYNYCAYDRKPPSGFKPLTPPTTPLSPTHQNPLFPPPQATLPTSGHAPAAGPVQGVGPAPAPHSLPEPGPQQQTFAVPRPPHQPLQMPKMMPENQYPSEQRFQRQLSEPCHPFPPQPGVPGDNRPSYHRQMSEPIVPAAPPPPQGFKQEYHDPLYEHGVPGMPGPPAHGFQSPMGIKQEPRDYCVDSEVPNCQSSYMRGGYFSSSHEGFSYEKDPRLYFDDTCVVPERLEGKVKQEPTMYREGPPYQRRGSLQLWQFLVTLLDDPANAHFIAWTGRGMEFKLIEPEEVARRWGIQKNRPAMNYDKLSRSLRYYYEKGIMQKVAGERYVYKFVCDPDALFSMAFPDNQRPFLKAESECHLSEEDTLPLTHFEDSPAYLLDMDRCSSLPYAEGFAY
# Chain of SPIB (Q01892 whole entry): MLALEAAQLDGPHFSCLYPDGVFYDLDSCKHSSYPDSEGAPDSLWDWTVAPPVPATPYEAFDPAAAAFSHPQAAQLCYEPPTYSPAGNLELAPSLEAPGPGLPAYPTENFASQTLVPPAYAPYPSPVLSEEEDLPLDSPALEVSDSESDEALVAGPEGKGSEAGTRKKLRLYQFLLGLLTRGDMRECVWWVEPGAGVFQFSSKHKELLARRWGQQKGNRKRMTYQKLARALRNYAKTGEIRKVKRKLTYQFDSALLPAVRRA
# Chain of ETV1 (P50549 whole entry): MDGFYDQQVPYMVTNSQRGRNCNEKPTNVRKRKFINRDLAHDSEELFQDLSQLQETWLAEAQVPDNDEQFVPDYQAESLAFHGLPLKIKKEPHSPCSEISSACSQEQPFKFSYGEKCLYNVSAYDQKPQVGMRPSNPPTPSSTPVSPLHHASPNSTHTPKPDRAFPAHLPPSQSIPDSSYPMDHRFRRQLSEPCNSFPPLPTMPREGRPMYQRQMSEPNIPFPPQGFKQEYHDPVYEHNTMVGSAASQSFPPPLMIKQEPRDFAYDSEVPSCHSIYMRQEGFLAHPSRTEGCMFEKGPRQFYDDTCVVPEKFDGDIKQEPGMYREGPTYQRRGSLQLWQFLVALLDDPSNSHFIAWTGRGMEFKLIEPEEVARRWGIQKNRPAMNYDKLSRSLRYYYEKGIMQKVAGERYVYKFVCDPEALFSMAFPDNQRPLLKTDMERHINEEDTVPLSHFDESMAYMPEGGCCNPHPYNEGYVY
# Chain of ELF4 (Q99607 whole entry): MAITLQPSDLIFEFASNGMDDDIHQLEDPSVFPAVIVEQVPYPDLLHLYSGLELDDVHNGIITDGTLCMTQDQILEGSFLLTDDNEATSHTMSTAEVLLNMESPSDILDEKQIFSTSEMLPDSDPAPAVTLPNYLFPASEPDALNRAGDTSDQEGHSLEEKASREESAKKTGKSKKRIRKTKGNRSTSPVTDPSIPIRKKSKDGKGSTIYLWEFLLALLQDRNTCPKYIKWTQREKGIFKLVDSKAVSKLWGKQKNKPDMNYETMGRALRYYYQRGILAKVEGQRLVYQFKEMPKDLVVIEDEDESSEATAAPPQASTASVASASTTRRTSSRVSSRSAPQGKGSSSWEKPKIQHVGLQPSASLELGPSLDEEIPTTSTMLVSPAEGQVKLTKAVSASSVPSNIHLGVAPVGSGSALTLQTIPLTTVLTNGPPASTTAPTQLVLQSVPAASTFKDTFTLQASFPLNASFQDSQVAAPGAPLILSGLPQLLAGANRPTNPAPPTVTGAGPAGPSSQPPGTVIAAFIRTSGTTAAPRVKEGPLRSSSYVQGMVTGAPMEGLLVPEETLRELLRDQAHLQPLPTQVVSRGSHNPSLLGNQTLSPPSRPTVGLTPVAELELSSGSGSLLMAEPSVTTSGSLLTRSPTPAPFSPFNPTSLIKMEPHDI
# Chain of CRX (O43186 whole entry): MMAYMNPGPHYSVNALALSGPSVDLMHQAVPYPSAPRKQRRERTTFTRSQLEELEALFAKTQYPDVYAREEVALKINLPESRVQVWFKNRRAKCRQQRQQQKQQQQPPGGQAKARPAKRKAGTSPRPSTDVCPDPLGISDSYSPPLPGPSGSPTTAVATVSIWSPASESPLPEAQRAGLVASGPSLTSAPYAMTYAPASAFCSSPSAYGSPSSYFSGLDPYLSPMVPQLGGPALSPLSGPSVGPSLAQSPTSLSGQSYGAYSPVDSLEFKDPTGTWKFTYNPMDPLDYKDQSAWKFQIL
# Chain of HSF1 (Q00613 whole entry): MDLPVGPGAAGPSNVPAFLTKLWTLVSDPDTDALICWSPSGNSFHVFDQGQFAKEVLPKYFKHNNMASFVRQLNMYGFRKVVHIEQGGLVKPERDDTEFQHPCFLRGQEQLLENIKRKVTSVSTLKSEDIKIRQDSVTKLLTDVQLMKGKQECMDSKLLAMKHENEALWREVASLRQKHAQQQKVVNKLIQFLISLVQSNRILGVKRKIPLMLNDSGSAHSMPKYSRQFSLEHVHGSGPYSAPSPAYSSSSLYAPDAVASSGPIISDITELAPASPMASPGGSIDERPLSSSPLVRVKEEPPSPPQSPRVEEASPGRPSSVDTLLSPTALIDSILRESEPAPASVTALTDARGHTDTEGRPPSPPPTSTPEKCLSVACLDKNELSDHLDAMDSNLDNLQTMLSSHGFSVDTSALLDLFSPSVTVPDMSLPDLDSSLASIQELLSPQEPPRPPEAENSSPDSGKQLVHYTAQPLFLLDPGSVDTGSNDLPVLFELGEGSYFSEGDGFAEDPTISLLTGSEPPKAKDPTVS
# Chain of ELF1 (P32519 whole entry): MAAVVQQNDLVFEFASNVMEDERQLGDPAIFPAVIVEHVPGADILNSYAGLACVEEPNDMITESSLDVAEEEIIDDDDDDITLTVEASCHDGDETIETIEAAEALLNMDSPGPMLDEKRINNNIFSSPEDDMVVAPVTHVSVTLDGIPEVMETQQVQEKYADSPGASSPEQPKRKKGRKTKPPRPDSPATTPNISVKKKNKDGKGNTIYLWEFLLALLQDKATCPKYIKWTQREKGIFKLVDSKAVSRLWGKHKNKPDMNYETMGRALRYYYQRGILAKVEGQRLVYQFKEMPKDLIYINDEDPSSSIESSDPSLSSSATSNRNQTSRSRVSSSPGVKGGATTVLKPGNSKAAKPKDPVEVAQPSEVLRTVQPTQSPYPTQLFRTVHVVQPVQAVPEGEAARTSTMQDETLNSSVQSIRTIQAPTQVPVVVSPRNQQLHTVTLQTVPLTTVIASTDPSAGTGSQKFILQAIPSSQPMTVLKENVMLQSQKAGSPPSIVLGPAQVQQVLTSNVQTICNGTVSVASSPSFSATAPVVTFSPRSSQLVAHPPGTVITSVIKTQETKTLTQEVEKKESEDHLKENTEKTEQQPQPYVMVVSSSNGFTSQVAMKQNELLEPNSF
sequence,measurement,setting,value
CTAGGC,binding signal,FLI1,"1.17 fold enrichment (6-mer frequency, TF over GST control)"
same,binding signal,ELK1,"1.1 fold enrichment (6-mer frequency, TF over GST control)"
same,binding signal,GABPA,"1.23 fold enrichment (6-mer frequency, TF over GST control)"
same,binding signal,ERG,"1.13 fold enrichment (6-mer frequency, TF over GST control)"
same,binding signal,ELF1,"1.14 fold enrichment (6-mer frequency, TF over GST control)"
same,binding signal,EHF,"1.01 fold enrichment (6-mer frequency, TF over GST control)"
same,binding signal,SPI1,"1.07 fold enrichment (6-mer frequency, TF over GST control)"
same,binding signal,SPIB,"1.05 fold enrichment (6-mer frequency, TF over GST control)"
same,binding signal,ELK3,"1.1 fold enrichment (6-mer frequency, TF over GST control)"
same,binding signal,FEV,"1.16 fold enrichment (6-mer frequency, TF over GST control)"
same,binding signal,ETV5,"1.06 fold enrichment (6-mer frequency, TF over GST control)"
same,binding signal,HSF1,"1.22 fold enrichment (6-mer frequency, TF over GST control)"
same,binding signal,SPIC,"1.15 fold enrichment (6-mer frequency, TF over GST control)"
same,binding signal,ELF4,"1.16 fold enrichment (6-mer frequency, TF over GST control)"
same,binding signal,ETV2,"1.21 fold enrichment (6-mer frequency, TF over GST control)"
same,binding signal,CRX,"1.17 fold enrichment (6-mer frequency, TF over GST control)"
same,binding signal,ETV1,"1.04 fold enrichment (6-mer frequency, TF over GST control)"

# Source: PMC7862700, “An all-to-all approach to the identification of sequence-specific readers for epigenetic DNA modifications on cytosine”
